The results in this text go back to PubChem BioAssay (NCATS).

Results filed as inconclusive are left out. Calls of active or inactive are those of the source. Unless noted, the call rests on the fitted dose curve; in most records, active means well fitted curve in the direction sought with a large enough effect; inconclusive means small, poorly fitted or top-dose-only effect, or another doubt; inactive means no such curve, though single readings can be large; an effect the other way counts as inactive or inconclusive.

Assay [1] is described as follows: HPAF-II Cancer Cell Toxicity qHTS against the NCATS CANVASS Library (AID 1347346). Further: nearly all actives have a fitted effect of over 55% in size. Further: potency means the concentration at half of the fitted maximal effect. A digest of the protocol: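 HPAF-II cells at 1000 cells/well were treated with an 11-point concentration series for 72 hours at 37 degrees C. Viability read by CellTiter-Glo luminescence.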
(In general: In qHTS, concentration-response curves come from the screen itself.)

Assay [2] deals with DNA dC->dU-editing enzyme APOBEC-3G (Homo sapiens) (UniProt Q9HC16). Nature of the assay: qHTS for inhibitors of Vif-A3G interactions: Validation (AID 588379). A digest of the protocol:
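HeLa cells stably expressing Vif and A3G-eYFP, 700 cells/well, incubated overnight at 37 deg C, then exposed to compound overnight at 37 deg C. Inhibition of Vif-mediated degradation read as increased yellow fluorescence (Ex 488/Em 500-530) by laser-scanning cytometry.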

Assay [3] is described as follows: Panc-1005 Cancer Cell Toxicity qHTS against the NCATS CANVASS Library (AID 1347349). Further: nearly all actives have a fitted effect of over 60% in size. Further: potency means the concentration at half of the fitted maximal effect. The method in brief:
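Per well, 1000 cells; exposure 72 h with compound at 11 final concentrations; readout CellTiter-Glo luminescence.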

The nature of assay [4]: Validation of Assay for Modulators of Lamin A Splicing (AID 1459; active means well fitted curve in the direction sought with a large enough effect in the signal ratio; the % refers to the signal ratio;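 further: cells exposed to compound for two days before reading; ratio rise marks activators and ratio drop marks inhibitors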). The method in brief: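 Splicing correction is reported by an EGFP-containing lamin A minigene in stably transfected S3 HeLa cells, while DsRed2 controls for viability and nonspecific signal. Cells are exposed to compounds for 48 hrs before the GFP over RFP ratio is taken.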
The target in assay [5] is DNA repair nuclease/redox regulator APEX1 (Homo sapiens) (UniProt P27695). The assay is described as follows: qHTS Validation Assay for Inhibitors of the Human Apurinic/apyrimidinic Endonuclease 1 (APE1) (AID 1705; further: potency means the concentration at half of the fitted maximal effect). The method in brief:
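Endonuclease activity of human APE1 is followed as dequenching when the enzyme incises a tetrahydrofuran abasic site in a short duplex labelled 5'-TAMRA/3'-BHQ-2 (50 nM final), after 15 min enzyme–compound preincubation at room temperature.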

Assay [6] can be described thus: Counterscreen for APE1 Inhibitors: Fluorescent Dye Displacement Validation Assay (AID 1707). The method in brief: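 Assay buffer: Tris-HCl pH7.5 with 50mM NaCl, 2 mM MgCl2, 0.01% Tween-20. Dye 250 nM, duplex 50 nM final. Readout: decrease in ThO endpoint fluorescence, 480 nm excitation, 540 nm emission.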
Assay [7] concerns the target Endonuclease 4 (Escherichia coli (strain K12)) (UniProt P0A6C1). The assay is described as follows: Counterscreen for APE1 Inhibitors: qHTS Validation Assay for Inhibitors of Endonuclease IV (AID 1708). A digest of the protocol:
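E. coli EndoIV at 2 nM final, preincubated 15 min at room temperature with compound, then 50 nM TAMRA/BHQ-2 THF abasic-site duplex added. Buffer: 50 mM Tris-HCl pH 7.5, 50 mM NaCl, 2 mM MgCl2, 1 mM DTT, 0.01% Tween-20. Kinetic fluorescence increase, third minus first read.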
A general note: The purpose of a counterscreen is to sort out artefacts and off-target activity.

Assay [8] has as its target Ubiquitin carboxyl-terminal hydrolase 1 (Homo sapiens) (UniProt O94782). The assay is described as follows: Inhibitors of USP1/UAF1: Pilot qHTS (AID 504865).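 Further: rhodamine fluorescence freed from ubiquitin-rhodamine substrate followed over time; top concentration of the series differs between compounds; nearly all actives have a fitted effect of over 35% in size.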 The method in brief:
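Kinetic fluorescence assay: 1nM USP1/UAF1, 15 min compound preincubation, then 150nM Ub-Rho; 480/540 nm.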

A short description of assay [9]: S16 Schwann cell PMP22 intronic element firefly luciferase assay (AID 624032). Further: nearly all actives have a fitted effect of over 30% in size. Further: potency means the concentration at half of the fitted maximal effect. The method in brief: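 Rat S16 Schwann cells stably carrying firefly luciferase driven by a PMP22 intronic element, in 10% FBS, treated 24 h at 37 C. ONE-Glo luminescence normalized to PTC124 control and DMSO (0%); curves classed by r2, magnitude and activity.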
Another assay has as its system CP250. The assay is described as follows: qHTS profiling for inhibitors of Plasmodium falciparum proliferation (AID 504749). Further: nearly all actives have a fitted effect of over 60% in size. Further: potency means the concentration at half of the fitted maximal effect. Conditions: P. falciparum in erythrocytes, SYBR Green DNA, 72 h; series mostly up to 28.7 µM. The method in brief: (§1)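 P. falciparum-infected erythrocytes (0.3% parasitemia, 2.5% hematocrit) incubated with compound 72 h at 37 C, 5% CO2. Parasite DNA detected by SYBR Green after lysis, overnight at room temperature; normalised to 0.29 uM artemisinin and DMSO.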

In a further assay the test system is CP262. Described as above. Conditions: P. falciparum in erythrocytes, SYBR Green DNA, 72 h; series mostly up to 28.7 µM. A digest of the protocol: as §1
A further assay has as its system CP265. The assay is described as above. The conditions noted are these: P. falciparum in erythrocytes, SYBR Green DNA, 72 h; series mostly up to 28.7 µM. The method in brief:
as §1

In another assay the test system is CP297. The assay is described as above. The conditions noted are these: P. falciparum in erythrocytes, SYBR Green DNA, 72 h; series mostly up to 28.7 µM. The method in brief:
as §1

In the next assay the test system is CP315. Described as above. Conditions: P. falciparum in erythrocytes, SYBR Green DNA, 72 h; series mostly up to 28.7 µM. A digest of the protocol:
as §1

A further assay concerns CP325. The description is as above. The conditions noted are these: P. falciparum in erythrocytes, SYBR Green DNA, 72 h; series mostly up to 28.7 µM. A digest of the protocol: as §1
A further assay deals with CP329. The assay is described as above. Conditions: P. falciparum in erythrocytes, SYBR Green DNA, 72 h; series mostly up to 28.7 µM. A digest of the protocol: as §1
The subject of another assay is ECU. Described as above. The conditions noted are these: P. falciparum in erythrocytes, SYBR Green DNA, 72 h; series mostly up to 28.7 µM. The method in brief:
as §1

The next assay relates to FAB9. The description is as above. The conditions noted are these: P. falciparum in erythrocytes, SYBR Green DNA, 72 h; series mostly up to 28.7 µM. The method in brief:
as §1

The next assay deals with PAD. Described as above. Conditions: P. falciparum in erythrocytes, SYBR Green DNA, 72 h; series mostly up to 28.7 µM. A digest of the protocol:
as §1

The next assay has as its system SC27B. Described as above. The conditions noted are these: P. falciparum in erythrocytes, SYBR Green DNA, 72 h; series mostly up to 28.7 µM. The method in brief:
as §1

Sequence of Ubiquitin carboxyl-terminal hydrolase 1 (Homo sapiens) (O94782 whole entry, looked up): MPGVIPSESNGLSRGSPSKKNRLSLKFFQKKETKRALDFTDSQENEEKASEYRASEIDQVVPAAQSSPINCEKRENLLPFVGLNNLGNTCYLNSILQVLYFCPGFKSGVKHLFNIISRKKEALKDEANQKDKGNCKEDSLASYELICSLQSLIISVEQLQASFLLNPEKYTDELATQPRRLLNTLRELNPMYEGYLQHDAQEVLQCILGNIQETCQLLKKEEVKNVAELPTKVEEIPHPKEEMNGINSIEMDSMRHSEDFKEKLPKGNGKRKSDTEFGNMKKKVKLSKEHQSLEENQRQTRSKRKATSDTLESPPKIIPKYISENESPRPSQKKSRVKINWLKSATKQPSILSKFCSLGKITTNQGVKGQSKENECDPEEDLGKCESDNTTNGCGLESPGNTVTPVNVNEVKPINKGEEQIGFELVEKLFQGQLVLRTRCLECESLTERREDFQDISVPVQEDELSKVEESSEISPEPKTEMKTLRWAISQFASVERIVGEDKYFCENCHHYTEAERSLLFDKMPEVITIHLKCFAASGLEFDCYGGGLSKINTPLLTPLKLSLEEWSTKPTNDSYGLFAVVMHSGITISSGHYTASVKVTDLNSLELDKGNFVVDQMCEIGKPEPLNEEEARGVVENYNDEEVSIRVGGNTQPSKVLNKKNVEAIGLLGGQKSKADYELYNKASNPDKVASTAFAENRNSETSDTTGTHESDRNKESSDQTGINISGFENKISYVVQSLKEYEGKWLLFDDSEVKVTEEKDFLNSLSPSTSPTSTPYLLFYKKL
Sequence of DNA repair nuclease/redox regulator APEX1 (Homo sapiens) (P27695 whole entry, looked up): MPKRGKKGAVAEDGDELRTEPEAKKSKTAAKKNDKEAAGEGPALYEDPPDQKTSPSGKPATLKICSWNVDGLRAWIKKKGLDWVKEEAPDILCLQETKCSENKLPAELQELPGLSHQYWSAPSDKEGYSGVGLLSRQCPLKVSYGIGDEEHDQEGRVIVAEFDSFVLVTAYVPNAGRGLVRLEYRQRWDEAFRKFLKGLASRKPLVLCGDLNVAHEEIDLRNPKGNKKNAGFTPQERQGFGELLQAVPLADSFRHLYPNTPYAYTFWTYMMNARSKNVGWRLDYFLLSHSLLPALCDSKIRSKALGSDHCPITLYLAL
Sequence of DNA dC->dU-editing enzyme APOBEC-3G (Homo sapiens) (Q9HC16 whole entry, looked up): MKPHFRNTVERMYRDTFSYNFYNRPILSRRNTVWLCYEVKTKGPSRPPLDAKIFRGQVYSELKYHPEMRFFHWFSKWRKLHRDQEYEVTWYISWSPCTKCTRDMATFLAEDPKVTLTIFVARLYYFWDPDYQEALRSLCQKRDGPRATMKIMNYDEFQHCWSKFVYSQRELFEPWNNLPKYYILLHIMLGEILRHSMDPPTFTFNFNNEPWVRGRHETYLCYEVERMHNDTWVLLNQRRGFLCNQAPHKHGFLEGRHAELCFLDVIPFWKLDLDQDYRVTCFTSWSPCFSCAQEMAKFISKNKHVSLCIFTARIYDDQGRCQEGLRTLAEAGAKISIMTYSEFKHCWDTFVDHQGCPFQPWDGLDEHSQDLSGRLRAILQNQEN

Consider `CO[C@@H]1[C@H](O)[C@@H](C)O[C@@H](OC[C@@H]2C(C)OC(=O)/C=C/[C@H](C)C(O[C@@H]3O[C@H](C)CC4(OC(=O)O[C@@H]4C)C3O)[C@@H](C)CC(C)C(=O)/C=C/[C@H]3OC23)[C@@H]1OC` (stereo partly drawn), for which, in assay [1], the Potency entry was “inactive”.
On to `C=C[C@@](C)(O)CC[C@@H]1[C@@]2(C)CCCC(C)(C)[C@@H]2CC[C@@]1(C)O`, for which the compound was classed as inactive in assay [2].
With `C[C@H](CCC(O)C(C)(O)CO)[C@@]1(O)CC[C@@]2(C)C3=C(CC[C@@]21C)[C@@]1(C)CCC(OC(=O)CCC(=O)O)C(C)(C)[C@@H]1CC3` (stereo partly drawn), in [3], the Potency entry is “inactive”.
Still for that read-out and setting: to `C/C=C/c1cc2c(c(=O)o1)C(=O)[C@@H](O)[C@H](C)O2` belongs 13.3 µM (active).
Turning to `CC[C@@H]1[C@H](C)[C@H](c2cc(OC)c(OC)cc2OC)[C@@H](C)[C@H](c2cc(OC)c(OC)cc2OC)[C@]12C=C(OC)C(=O)C=C2OC`, the Potency in assay [1] is 18.8 µM (active).
In the case of `CN(CCOc1ccc(C[C@H](Nc2ccccc2C(=O)c2ccccc2)C(=O)O)cc1)c1ccccn1`, the result in [4], in [7] and in assay [2] was inactive. In addition, the Potency result in [5] and in assay [6] was “inactive” in each case.
Consider `C[C@H]1CC2[C@@H]3CCC4=CC(=O)C=C[C@]4(C)[C@@]3(F)[C@@H](O)C[C@]2(C)[C@@]1(O)C(=O)CO` (stereo partly drawn), for which the result in assay [4] and in assay [7] was inactive. In addition, the Potency in assay [5] was 39.8 µM (active). Further, in [6], the Potency entry is “inactive”.
In the case of `C[C@@]12C(=O)OC(=O)[C@]1(C)[C@H]1CC[C@@H]2O1`, the Potency result (in [8]; with FAB9) was “inactive” in each case. Moreover, the Potency was 0.616 µM (active) in assay [9]; 3.16 µM (active) in the assay on CP250; 3.61 µM (active) in the assay with CP262; 3.55 µM (active) in the assay with CP265; 3.22 µM (active) in the assay on CP297; 5.73 µM (active) with CP315. In addition, the Potency is 3.61 µM (active) in the assay with CP325; 2.56 µM (active) in the assay with CP329; 3.55 µM (active) with ECU; 3.98 µM (active) in the assay on PAD; 2.82 µM (active) in the assay on SC27B.
For the compound `C=C1CCC2[C@](C)(CO)C(O)CC[C@]2(C)C1C/C=C1/C(=O)OCC1O` (stereo partly drawn), the Potency entry (in assay [8]; in the assay with CP262; in the assay on CP265; with CP297; with CP315; with CP325) was “inactive” each time. Besides, the Potency entry in the assay on CP329, in the assay with ECU, in the assay on FAB9, in the assay on PAD and with SC27B was “inactive” throughout. Further, the Potency in assay [9] was 14.4 µM (active); in the assay with CP250, 12.6 µM (active).
For `CC(/C=C1\SC(=S)N(CC(=O)O)C1=O)=C\c1ccccc1`, the Potency entry (in assay [8]; in assay [9]; with CP250; in the assay with CP262; with CP265; with CP297) was “inactive” in each case. The Potency result with CP315, with CP325, in the assay with CP329, in the assay with ECU, in the assay on FAB9 and in the assay on PAD was “inactive” throughout. Besides, the Potency entry in the assay on SC27B is “inactive”.
